Among the test systems are SK-MEL-2 melanoma; EKVX NSCLC; SN12C renal; UO-31 renal; TK-10 renal; ACHN renal; CAKI-1 renal; A498 renal; CCRF-CEM leukemia; MOLT-4 leukemia.
Assay in all cases: NCI-60 one-dose screen, 48 h (100 = growth as untreated, 0 = no growth, -100 = all killed)
What all share (conditions): 10 µM unless noted

Structures are written as SMILES. The panel holds about 83,000 compounds, 20% with a hit somewhere; the sample as a whole holds those more often.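 Results are percent growth after 48 hours of single-concentration exposure. 100 means growth as in untreated cells, lower positive values show inhibition; negative values down to -100 show cell death.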 A number with no mark means an inactive call. Activity calls are given as the source filed them. How the source made its calls: active means growth percent below 10; inactive means the rest.

Regarding `Cc1[nH]c(C(=O)Nc2ccc(C(=O)N3CCN(c4cc5c(cc4F)c(=O)c(C(=O)O)cn5C4CC4)CC3)cc2OC(C)C)c(Cl)c1Cl`, the growth with SK-MEL-2 melanoma was 105%; in the assay with EKVX NSCLC, 80.5%; with SN12C renal, 31.2%; in the assay with UO-31 renal it was 56.2%; with TK-10 renal, 82.7%; in the assay with ACHN renal, 67.9%. Also, the growth is 74.8% in the assay with CAKI-1 renal, 55.6% in the assay on A498 renal, 53% with CCRF-CEM leukemia and 93.3% in the assay with MOLT-4 leukemia.

In the case of `O=C(/C=C(/C=C/c1ccc2[nH]ccc2c1)OB(F)F)/C=C/c1ccc2[nH]ccc2c1`, the growth was 25.8% in the assay on SK-MEL-2 melanoma; 4.65% (active) in the assay on EKVX NSCLC; 10% in the assay with SN12C renal; 2.63% (active) with UO-31 renal; 5.77% (active) in the assay with TK-10 renal; -22.4% (active) in the assay on ACHN renal. The growth with CAKI-1 renal was -14.5% (active); with A498 renal it was 32.5%; in the assay with CCRF-CEM leukemia, -19.9% (active); with MOLT-4 leukemia, -4.43% (active).

In the case of `Cn1c(=O)c2nc(/C=C/c3ccccc3)c(=O)[nH]c2n(C)c1=S`, the growth with SK-MEL-2 melanoma is 109%; with EKVX NSCLC, 101%; in the assay on SN12C renal it was 104%; in the assay on UO-31 renal, 86.9%; in the assay on TK-10 renal, 115%; with ACHN renal, 105%. Further, the growth was 92.1% with CAKI-1 renal, 97.8% with A498 renal, 101% in the assay with CCRF-CEM leukemia and 103% in the assay on MOLT-4 leukemia.

For `Cc1cc(S(=O)(=O)/N=C(\N)n2nc(C)c(C)c2C)c(SCc2ccccc2)cc1Cl`, the growth in the assay on SK-MEL-2 melanoma is -12.3% (active); in the assay on EKVX NSCLC, 38.9%; in the assay on SN12C renal, 76.3%; with UO-31 renal, 23.8%; with TK-10 renal, 116%; in the assay on ACHN renal, 71.2%. In addition, the growth with CAKI-1 renal was 71.9%; with A498 renal, 85.1%; in the assay with CCRF-CEM leukemia it was 41.5%; in the assay with MOLT-4 leukemia it was 46%.

On to `CC(=O)N1N=C(c2ccc(Nc3nc(Nc4ccccc4)nc(Nc4ccccc4)n3)cc2)CC1c1ccccc1` (stereo not given), for which the growth in the assay on SK-MEL-2 melanoma was 58.6%; in the assay with EKVX NSCLC, 79.7%; in the assay on SN12C renal it was 99.6%; with UO-31 renal it was 73.5%; in the assay with TK-10 renal, 87.7%; in the assay with ACHN renal, 93.5%. Further, the growth in the assay with CAKI-1 renal was 90.2%; in the assay on A498 renal it was 82.4%; in the assay on CCRF-CEM leukemia, 68.2%; in the assay on MOLT-4 leukemia, 75.1%.

On to `NC(=O)c1ccc(-c2c3ccccc3cc3c2ccc2ccccc23)cc1`, for which the growth in the assay with SK-MEL-2 melanoma was 43.7%; in the assay with EKVX NSCLC it was 67.7%; in the assay on SN12C renal, 72.9%; in the assay on UO-31 renal, 57.5%; in the assay on TK-10 renal, 70.2%; in the assay with ACHN renal it was 57.2%. The growth in the assay on CAKI-1 renal was 61.7%; in the assay with A498 renal, 70%; in the assay with CCRF-CEM leukemia, 37.8%; in the assay on MOLT-4 leukemia, 40.5%.

As for `COC(=O)C1Cc2ccccc2CN1C(=O)c1ccc2c(c1)Cc1ccccc1-2` (stereo not given), the growth with SK-MEL-2 melanoma is 47.4% [50 µM]; in the assay with EKVX NSCLC, 24.5% [50 µM]; in the assay with SN12C renal, 38.5% [50 µM]; in the assay on UO-31 renal it was 13.9% [50 µM]; in the assay with TK-10 renal, 52.2% [50 µM]; in the assay with ACHN renal, 43.3% [50 µM]. Also, the growth was 28.7% [50 µM] in the assay on CAKI-1 renal, 27.3% [50 µM] with A498 renal, 32.1% [50 µM] with CCRF-CEM leukemia and 21.9% [50 µM] with MOLT-4 leukemia.

Take `COc1ccc(/C=C(\C#N)n2nnc3ccc(Cl)cc32)cc1`: the growth is 62.9% in the assay with SK-MEL-2 melanoma; 90% in the assay on EKVX NSCLC; 52.4% with SN12C renal; 50.2% in the assay on UO-31 renal; 77.6% with TK-10 renal; 45.6% in the assay on ACHN renal. Also, the growth is 46.3% in the assay on CAKI-1 renal, 79.7% in the assay with A498 renal, 45.5% in the assay with CCRF-CEM leukemia and 83.7% in the assay on MOLT-4 leukemia.

In the case of `Cc1ccc(NC(=O)c2sc3nc(C)c(Br)c(C)c3c2N)cc1`, the growth in the assay on SK-MEL-2 melanoma was 82.6%; in the assay with EKVX NSCLC, 61.9%; with SN12C renal it was 70.5%; in the assay on UO-31 renal it was 65.4%; in the assay on TK-10 renal it was 50.7%; with ACHN renal, 34.5%. Moreover, the growth was 74.3% with CAKI-1 renal, 76.5% in the assay on A498 renal, 94.7% in the assay on CCRF-CEM leukemia and 90% in the assay on MOLT-4 leukemia.

`COc1ccc(Nc2ncc(Br)c(NCCCNC(=O)c3cccs3)n2)cc1`: the growth with SK-MEL-2 melanoma is 46.8%; in the assay with EKVX NSCLC it was 55.6%; in the assay with SN12C renal, 21.5%; in the assay on UO-31 renal, -0.36% (active); with TK-10 renal it was 24.3%; with ACHN renal it was 21.3%. Also, the growth in the assay on CAKI-1 renal was 16.2%; in the assay with A498 renal, 51.7%; with CCRF-CEM leukemia, 16.3%; in the assay on MOLT-4 leukemia, 19.5%.

Turning to `CCOC(=O)c1c(NC(=O)c2cccc(C(F)(F)F)c2)sc2c(CN(C)C)c(O)ccc12`, the growth in the assay on SK-MEL-2 melanoma was 108%; in the assay with EKVX NSCLC, 98.8%; in the assay with SN12C renal, 90%; in the assay with UO-31 renal, 48.9%; with TK-10 renal it was 113%; with ACHN renal it was 45.5%. Also, the growth is 71.1% in the assay with CAKI-1 renal, 82% in the assay with A498 renal, 9.93% (active) with CCRF-CEM leukemia and 43.4% with MOLT-4 leukemia.

For `Nc1nc2ccccc2c2c1S(=O)(=O)c1ccc(Cl)cc1C2=O`, the growth is 42% in the assay with SK-MEL-2 melanoma; 48.2% with EKVX NSCLC; 11.4% in the assay with SN12C renal; -15.2% (active) with UO-31 renal; 16.6% in the assay on TK-10 renal; 17.8% in the assay with ACHN renal. Moreover, the growth is 19% with CAKI-1 renal, 56.9% in the assay with A498 renal, -10.3% (active) in the assay with CCRF-CEM leukemia and 3.11% (active) in the assay with MOLT-4 leukemia.

Regarding `COc1ccc(C2=C(Nc3ccc(C(=O)Nc4ccccc4)cc3)C(=O)N(C)C2=O)cc1`, the growth was 85.1% in the assay on SK-MEL-2 melanoma; 96.8% in the assay with EKVX NSCLC; 99.2% in the assay with SN12C renal; 71.8% in the assay with UO-31 renal; 95.4% in the assay on TK-10 renal; 89.9% in the assay with ACHN renal. Moreover, the growth in the assay on CAKI-1 renal was 80.9%; in the assay with A498 renal it was 116%; in the assay with CCRF-CEM leukemia it was 85.4%; in the assay on MOLT-4 leukemia it was 76.7%.

For the origin of these results see PubChem BioAssay (NCI).
